Only some compounds are listed: those with a hit (about 0.89% of all), similar ones and a draw of the others.
RPL19A TOR yeast: modulators of TOR pathway RPL19A-GFP in S. cerevisiae; AID 2025; percent response vs DMSO, % at 10 µM; S. cerevisiae RPL19A-GFP strain, flow cytometry, 3 h; stronger effect = lower value; hit rate 0.3% among 330,000;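 active = percent response vs DMSO below 50%; inconclusive = fewer than 70 events counted for the yeast strain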;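 also: median channel GFP fluorescence of the barcoded RPL19A-GFP strain; ratio of sample median GFP to plate DMSO average so 100% = DMSO; lower means less RPL19A-GFP as with rapamycin TOR inhibition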
CIT2-GFP yeast: modulators of TOR pathway CIT2-GFP in S. cerevisiae; S. cerevisiae CIT2-GFP strain, flow cytometry, 3 h; 100 means same as DMSO wells; hit rate 0.065% among 320,000; GFP response vs DMSO, % at 10 µM;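 active = GFP response relative to DMSO above a set limit, near the screen mean plus 3 SD, cut at about 150% in these data; inconclusive = Fewer than 70 cells measured for a yeast strain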;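 also: ratio of well median GFP fluorescence to mean of DMSO wells on the plate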
LAP4 TOR yeast: alters LAP4-GFP fluorescence in TOR pathway yeast screen | GFP response vs DMSO, % at 10 µM | AID 2023 | hit rate 0.34% among 320,000 | S. cerevisiae LAP4-GFP multiplex, flow cytometry GFP, 3 h; median GFP as percent of DMSO wells;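 active = GFP response vs DMSO above a set limit, about the screen mean plus 3 SD, cut at about 150% in these data; inconclusive = under 70 cell events counted for the yeast strain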
AGP1-GFP MLPCN: modulators of TOR pathway AGP1-GFP in S. cerevisiae | GFP response vs DMSO, % at 10 µM | AID 2066 | hit rate 0.02% among 320,000 | S. cerevisiae AGP1-GFP multiplex flow cytometry, 3 h; GFP as percent of DMSO wells;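 active = GFP response relative to DMSO above a set limit, near screen average plus 3 SD, cut at about 150% in these data; inconclusive = fewer than 70 cells counted for the yeast strain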;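 also: median GFP channel fluorescence of the gated AGP1 strain per well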
MEP2 TOR yeast: alters MEP2-GFP fluorescence in TOR pathway yeast screen; GFP response vs DMSO, % at 10 µM; hit rate 0.51% among 330,000; S. cerevisiae MEP2-GFP strain, flow cytometry GFP, 3 h; 100% = DMSO control level;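 active = GFP response versus DMSO above a set limit, roughly screen mean plus 3 SD, cut at about 180% in these data; inconclusive = fewer than 70 cells counted for a yeast strain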;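 also: median GFP fluorescence of the barcode-gated MEP2-GFP cells per well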
Numbers without * were called inactive; ? = inconclusive; / = not tested or not shown; [ ] = another dose, or the depositor's remark.

SMILES | RPL19A TOR yeast | CIT2-GFP yeast | LAP4 TOR yeast | AGP1-GFP MLPCN | MEP2 TOR yeast
COC(=O)c1cc2n(n1)CCN(Cc1ccc(C)cc1)C2=O | 59 | ? | 79 | ? | 205*[may fluoresce violet]
CNC(=O)COc1coc(CN2CCN(c3ccccc3)CC2)cc1=O | 101 | 107 | 105 | 108 | 110
CC(=O)OC1CC(n2ccc(NC(=O)c3ccccc3)nc2=O)OC1CO (stereo not given) | 102 | 111 | 114 | 108 | 114
Cc1nc2ccccc2n1S(=O)(=O)c1ccc(S(=O)(=O)N2CCCCCC2)cc1 | 102 | 108 | 100 | 109 | 108
CCOC(=O)c1c(CSc2ccccc2)oc2ccc(O)cc12 | 103 | 88 | 103 | 96 | 99
C[n+]1ccccc1/C=C1\Sc2ccccc2N1CCO | 104 | 115 | 111 | 109 | 103
C=CCn1c(N)cc(=O)nc1SCC(=O)Nc1ccccc1C(N)=O | 94 | 96 | 107 | 97 | 93
Cc1ccc(-n2ncc3c(=O)n(CC#N)cnc32)cc1C | 59 | ? | 62 | ? | 235*[may fluoresce violet]
O=C1N[C@@H](Cc2cn(S(=O)(=O)c3ccc(F)cc3)c3ccccc23)C(=O)N[C@H]1Cc1ccccc1 | 102 | 99 | 107 | 94 | 99
COc1cccc(CNC(=O)CCC(=O)N2Cc3cccc(OC)c3Oc3ncccc32)c1OC | 26* | 84 | 79 | 17 | 146
O=C(Nc1cc(F)c(Br)cc1F)c1ccc(Cl)cc1 | 78 | 126 | 154* | 139 | 260*
N#Cc1c(N)c(C(=O)c2ccc(Cl)cc2)n2c1CCC2 | / | ? | 85 | ? | 248*[may fluoresce violet]
CCc1nnc(NS(=O)(=O)c2ccc(N/C=C\C(=O)c3cccc(OC)c3)cc2)s1 | 56 | ? | 97 | ? | 270*[may fluoresce violet]
COc1ccc(NC(=O)CSCCc2ccccn2)cc1OC | 97 | 104 | 107 | 104 | 99
Nc1nc(NCCc2ccccc2)nc(NCc2ccccc2)c1[N+](=O)[O-] | 102 | 98 | 98 | 93 | 105
COc1cc2cc(CN(CCO)S(=O)(=O)c3ccccc3)c(=O)[nH]c2cc1OC | 96 | 99 | 101 | 98 | 100
C[C@H]1COC(=O)[C@H](CC(=O)OC(C)(C)C)C/C=C\C[C@@H](CC(=O)N(CCO)Cc2ccccc2)C(=O)N1 | 96 | 96 | 105 | 101 | 100
Cc1[nH]c2ccccc2c1/C=N/NC(=O)Nc1ccccc1 | 24*[may fluoresce violet] | ? | 126 | ? | 88
Cc1ccc([N+](=O)[O-])cc1NC(=O)C(C)N1CCCCC1 (stereo not given) | 49*[may fluoresce violet] | ? | 73 | 19 | 185*[may fluoresce violet]
O=C1CC(C(=O)Nc2ccc(Br)cc2)S/C(=N\N=C\c2ccco2)N1 (stereo not given) | 96 | 97 | 109 | 98 | 100
Cc1ccc(OCC(=O)Nc2cccc(O)c2)cc1C | 44*[may fluoresce violet] | ? | 93 | ? | 221*[may fluoresce violet]
O=C(CN1CCCC1)Nc1cc(C(F)(F)F)ccc1Cl | 94 | 103 | 96 | 101 | 98
CCOC(=O)c1sc(-c2ccc(C(F)(F)F)cc2)nc1O | 88 | ? | 140 | 26 | 529*[may fluoresce violet]
N#Cc1ccc(C(=O)Nc2cccc3ccccc23)c(F)c1 | 110 | 112 | 86 | 99 | 115
CC(C)n1c(SCC(=O)N2CCCCC2)nc2c1c(=O)n(C)c(=O)n2C | 54 | ? | 87 | 21 | 305*[may fluoresce violet]
SMILES | RPL19A TOR yeast | CIT2-GFP yeast | LAP4 TOR yeast | AGP1-GFP MLPCN | MEP2 TOR yeast
COCCn1c(=N)c(C(=O)NCc2ccco2)cc2c(=O)n3ccccc3nc21 | 61 | 94 | 107 | 66 | 573*
Cc1cccnc1NC(=O)C(C)N1C(=O)c2ccccc2C1=O (stereo not given) | 52 | ? | 101 | 20 | 738*[may fluoresce violet]
Cc1ccc(-c2csc3ncnc(SCC(=O)O)c23)cc1 | 51 | ? | 60 | ? | 186*[may fluoresce violet]
Cc1c(NC(=O)CN2CCN(C(c3ccccc3)c3ccccc3)CC2)c(=O)n(-c2ccccc2)n1C | 27*[may fluoresce violet] | ? | 94 | ? | 487*[may fluoresce violet]
CCCN1Cc2cccc(C(=O)Nc3ccc4c(c3)OCCO4)c2C1=O | 99 | 108 | 99 | 103 | 107
CC1=CC(c2ccccc2)n2nc(N3C(=O)CCC3=O)nc2N1 (stereo not given) | 98 | 104 | 99 | 110 | 110
O=C(N/C(=C\c1ccc(Cl)cc1)C(=O)N1CCCCC1)c1ccco1 | 64 | ? | 91 | 14 | 476*[may fluoresce violet]
CC(=O)c1ccc2cccc3c2c1N=CN3C | 94 | 104 | 101 | 89 | 109
CCn1c(SCC(=O)N2CC(=O)Nc3ccccc32)nnc1-c1ccoc1C | 101 | 101 | 106 | 101 | 107
Cc1cc(C)c(C(=O)COC(=O)c2ccc([N+](=O)[O-])o2)cc1C | 99 | 65 | 225* | 97 | 95
Cc1cc(-c2cc(C(=O)NC3CCCC3)on2)nc(NCC2CC2)n1 | 97 | 98 | 125 | 82 | 93
Cc1ccc(CSCC(=O)N2CCOCC2)cc1 | 56 | ? | 72 | ? | 236*[may fluoresce violet]
Cc1ccnc(SCC(=O)N2CCC(C(N)=O)CC2)n1 | 15*[may fluoresce violet] | ? | 98 | ? | 358*[may fluoresce violet]
COCCCn1c(C(=O)NCCN2CCOCC2)cc2c(=O)n3ccccc3nc21 | ? | 95 | 104 | 98 | ?
CCOCCn1c(SCC)nc2c1c(=O)[nH]c(=O)n2C | 96 | 106 | 97 | 108 | 105
O=S(=O)(Nc1cccc(-c2ccc(N3CCCCCC3)nn2)c1)c1ccccc1F | 47* | 99 | 79 | 15 | 117
COc1ccc(C(=O)c2ccccc2)cc1 | 108 | 106 | 110 | 101 | 109
O=C1c2ccccc2C(=O)C1c1ccccn1 | 92 | 88 | 106 | 114 | 107
CCOC(=O)c1c(C)[nH]c(C(=O)COC(=O)c2[nH]c(C)c(C(C)=O)c2C)c1C | 103 | 113 | 110 | 108 | 107

Source: PubChem
